A number with no mark means an inactive call. Results filed as inconclusive are left out. Active and inactive are the calls of the source. Unless noted, calls come from the whole dose curve; as a rule, active = well fitted curve in the direction sought with a large enough effect in the repeat runs; inconclusive = weak or mixed curves; inactive = no such curve, though single readings can be large; an effect the other way counts as inactive or inconclusive.

Test [1] in a line: qHTS assay to identify small molecule agonists of the constitutive androstane receptor (CAR) signaling pathway - cell viability counter screen (AID 1224836). Note: nearly all actives have a fitted effect of over 45% in size. An outline of the steps:
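HepG2 cells stably carrying hCAR and a CYP2B6-2.2kb reporter were plated 4 h, then given compounds at 15 concentrations plus PK11195 (final 0.75 uM). After 23 h at 37 C, viability was read by CellTiter-Fluor fluorescence.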

A short description of test [2]: qHTS assay to identify small molecule antagonists of the constitutive androstane receptor (CAR) signaling pathway - cell viability counter screen (AID 1224837). Note: nearly all actives have a fitted effect of over 45% in size. In outline:
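CITCO at 50 nM final was added alongside compounds (15 concentrations) to double-stable hCAR/CYP2B6-2.2kb HepG2 cells. Following 23 hr at 37 C, cell viability was quantified by CellTiter-Fluor fluorescence intensity.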
A general note: Quantitative high-throughput screening tests each substance at several concentrations.

Test [3] has as its target Nuclear receptor subfamily 1 group I member 3 (Homo sapiens) (UniProt Q14994). The experiment in a line: qHTS assay to identify small molecule antagonists of the constitutive androstane receptor (CAR) signaling pathway (AID 1224838). Note: nearly all actives have a fitted effect of over 40% in size. In outline: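 Inhibition of CITCO-driven (50 nM final) CYP2B6 reporter expression is measured in HepG2 cells stably carrying hCAR. Fifteen compound concentrations are applied for 24 h at 37 C, followed by luciferase luminescence.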

Test [4] shares this target. The experiment in a line: qHTS assay to identify small molecule agonists of the constitutive androstane receptor (CAR) signaling pathway (AID 1224839). Note: nearly all actives have a fitted effect of over 15% in size. Note: potency is the fitted concentration of half-maximal effect. In outline:
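HepG2 cells stably expressing hCAR and a CYP2B6-2.2kb luciferase reporter were treated with compounds at 15 concentrations plus 0.75 uM PK11195 (final) for 24 h at 37 C; luminescence was read after ONE-Glo addition.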

A short description of test [5]: qHTS assay to identify small molecule antagonists of the estrogen related receptor signaling pathway with the pleiotropic PPARgamma coactivator (PGC) from Tox21 10K library - cell viability counter screen (AID 1224840; active = well fitted cell-killing curve with a large enough effect in the repeat runs, not every such curve was filed as active; note: nearly all actives have a fitted effect of over 40% in size). In outline:
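Readout: fluorescence intensity from CellTiter-Fluor after 30 min at 37 C/5% CO2. Preceded by 17.5 h treatment of PGC/ERR cells with DMSO-dissolved compounds, added 6 h post-seeding.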

Test [6] can be described thus: qHTS assay to identify small molecule antagonists of the estrogen related receptor signaling pathway with the pleiotropic PPARgamma coactivator (PGC) from Tox21 10K library (AID 1224841; call rule not given here; note: actives are mostly falling curves and most rising ones were filed inactive; nearly all actives have a fitted effect of over 50% in size). In outline:
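One-Glo luminescence, measured after half an hour at room temperature, quantified reporter output of PGC/ERR cells. These had been plated at 2,000 per well, incubated 6 h, dosed with compounds in DMSO, then kept 18 h at 37 C.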

A short description of test [7]: qHTS assay to identify small molecule agonists of the estrogen related receptor signaling pathway with the pleiotropic PPARgamma coactivator (PGC) from Tox21 10K library (AID 1224842). Note: nearly all actives have a fitted effect of over 15% in size. Note: potency is the fitted concentration of half-maximal effect. An outline of the steps: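 Luminescence from One-Glo (30 min, room temperature) measured after PGC/ERR cells had 18 h at 37 C with pinned compound (23 nL in DMSO). Cells had been seeded at 2,000 per well and pre-incubated 6 h.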

Test [8] concerns the target Thyrotropin receptor (Homo sapiens) (UniProt P16473). The experiment in a line: qHTS assay to identify small molecule agonists of the thyroid stimulating hormone receptor (TSHR) signaling pathway (AID 1224843; calls by dose curve; note: nearly all actives have a fitted effect of over 45% in size). In outline: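 Agonist activity read as cAMP rise via d2/cryptate HTRF competition, 1 h room-temperature detection, in HEK293 cells expressing TSHR. Fifteen-point titrations, each run in triplicate, with a 30 min room-temperature incubation beforehand.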

Test [9] can be described thus: qHTS assay to identify small molecule agonists of the hypoxia (HIF-1) signaling pathway - cell viability counter screen (AID 1224844; calls by dose curve; note: nearly all actives have a fitted effect of over 50% in size). An outline of the steps: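 In this counter screen, HRE-bla ME-180 cell viability after 17 hrs of compound exposure at 37C was read by CellTiter-Glo luminescence, multiplexed with the beta-lactamase reporter measurement.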
Test [10] in a line: qHTS assay to identify small molecule agonists of H2AX (AID 1224845; active = well fitted activation curve with a large enough effect in the signal ratio in the repeat runs, not every such curve was filed as active; the % refers to the signal ratio). An outline of the steps:
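Phospho-H2AX Ser139 measured by HTRF (ex 320 nm; em 665 and 620 nm) after 24 hr antibody incubation. Compounds, 15 concentrations, 0.76% DMSO, were applied to CHO-K1 cells for 3hr at 37C before lysis.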

Test [11] in a line: qHTS assay to identify small molecule agonists of the hypoxia (HIF-1) signaling pathway (AID 1224846; active = well fitted activation curve with a large enough effect in the signal ratio in the repeat runs, not every such curve was filed as active; the % refers to the signal ratio). An outline of the steps: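 ME-180 HRE-bla reporter cells; compounds in DMSO, 17 h at 37C; read-out beta-lactamase via CCF4-AM FRET.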
Test [12] can be described thus: qHTS assay to identify small molecule agonists of H2AX - cell viability counter screen (AID 1224847; calls by dose curve; note: top concentration of the series differs between compounds; nearly all actives have a fitted effect of over 30% in size). In outline: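 Wild-type CHO-K1 cells (10% FBS medium) were plated overnight at 37C, exposed to compounds at 15 concentrations for 3 hr at 37C (0.76% DMSO final), and viability was read as CellTiter-Glo luminescence after 30 min at room temperature.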
The nature of test [13]: qHTS assay to identify small molecule antagonists of the estrogen related receptor (ERR) signaling pathway from Tox21 library (AID 1224848). Note: nearly all actives have a fitted effect of over 50% in size. In outline:
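Luciferase luminescence (ONE-Glo, 30 min room temperature) was the read-out. Cells of the NTP-supplied ERR line, 2,000 per well, were given 6 h at 37 C before compound addition in DMSO and 18 h exposure at 37 C.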

The nature of test [14]: qHTS assay to identify small molecule agonists of the estrogen related receptor (ERR) signaling pathway from Tox21 library (AID 1224849; calls by dose curve; note: nearly all actives have a fitted effect of over 15% in size). To be noted: ERR reporter cell line, ONE-Glo luciferase, 18 h; at 92.4 µM (top of the series) unless noted. In outline: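 Luciferase activity in ERR pathway reporter cells served as the agonist readout; exposure lasted 18 h at 37 C, with ONE-Glo detection after 30 min at room temperature.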

Test [15] in a line: qHTS RealTime-Glo MT Cell Viability Assay in HepG2 cells - 24 hour (AID 1224867). Note: nearly all actives have a fitted effect of over 50% in size. In outline:
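Tox21 10K library screened in qHTS format on HepG2 cells carrying RealTime-Glo reagents. Compounds were added after a 5 h preincubation, and the luminescent signal from continuous culture was measured repeatedly during 40 h treatment.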

Test [16] in a line: qHTS RealTime-Glo MT Cell Viability Assay in HEK293 cells - 32 hour (AID 1224868). For activity change, negative = cytotoxic: top concentration of the series differs between compounds. Note: nearly all actives have a fitted effect of over 50% in size. Note: potency is the fitted concentration of half-maximal effect. In outline:
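Luminescence generated by NanoLuc from substrate produced by living HEK293 cells served as the viability signal. Each value reflects the reading at its stated time point during continuous 40 h compound exposure at 37 C.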

A short description of test [17]: A CellTox Green Cytotoxicity Assay to monitor cytotoxicity in HEK293 cells - 0 hour (AID 1224869). Note: nearly all actives have a fitted effect of over 50% in size. An outline of the steps: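 Real-time, in one plate: 600 HEK293 cells/well with dead-cell DNA dye, pinned compound after 5 h, 37 C incubation over 40 h; viable cells give no appreciable fluorescence.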
Test [18] can be described thus: qHTS RealTime-Glo MT Cell Viability Assay in HepG2 cells - 40 hour (AID 1224870). Note: nearly all actives have a fitted effect of over 50% in size. In outline: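 Real-time viability: cells seeded at 600 per well together with NanoLuc and cell-permeant prosubstrate, compounds added after 5 h incubation. Luminescence tracked at 0, 8, 16, 24, 32 and 40 h of exposure.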
Test [19] addresses Luciferin 4-monooxygenase (Photinus pyralis) (UniProt P08659). Nature of the test: qHTS assay to identify small molecule inhibitors of firefly luciferase (AID 1224835). Note: nearly all actives have a fitted effect of over 25% in size. Note: potency is the fitted concentration of half-maximal effect. In outline: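 Inhibition of purified Photinus luciferase is measured by luminescence. Substrate levels (D-luciferin, ATP) sit at their KM values. Each compound is tested in a concentration series.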
% is set by controls: 0 for no effect and ±100 for the full control effect.

Sequence of Thyrotropin receptor (Homo sapiens) (P16473 whole entry, looked up): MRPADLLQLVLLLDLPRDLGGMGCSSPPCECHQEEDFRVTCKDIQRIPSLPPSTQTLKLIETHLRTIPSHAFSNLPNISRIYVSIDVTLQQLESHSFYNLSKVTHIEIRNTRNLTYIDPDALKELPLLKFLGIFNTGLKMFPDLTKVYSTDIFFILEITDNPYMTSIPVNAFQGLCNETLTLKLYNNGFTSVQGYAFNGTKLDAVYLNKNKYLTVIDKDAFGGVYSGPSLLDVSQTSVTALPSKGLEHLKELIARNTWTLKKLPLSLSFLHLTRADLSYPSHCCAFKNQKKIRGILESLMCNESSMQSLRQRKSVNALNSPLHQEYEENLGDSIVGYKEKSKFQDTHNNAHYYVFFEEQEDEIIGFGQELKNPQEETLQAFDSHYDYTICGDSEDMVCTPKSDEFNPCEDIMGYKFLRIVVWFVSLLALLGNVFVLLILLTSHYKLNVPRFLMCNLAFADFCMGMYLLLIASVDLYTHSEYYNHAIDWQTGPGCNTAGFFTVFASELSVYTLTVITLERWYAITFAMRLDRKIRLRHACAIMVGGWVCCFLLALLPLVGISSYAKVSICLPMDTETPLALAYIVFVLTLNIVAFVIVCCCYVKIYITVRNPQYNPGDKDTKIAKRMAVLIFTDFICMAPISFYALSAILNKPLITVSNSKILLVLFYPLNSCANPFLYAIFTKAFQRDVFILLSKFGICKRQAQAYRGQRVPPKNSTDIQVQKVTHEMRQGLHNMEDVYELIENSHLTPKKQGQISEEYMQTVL
Sequence of Nuclear receptor subfamily 1 group I member 3 (Homo sapiens) (Q14994 whole entry, looked up): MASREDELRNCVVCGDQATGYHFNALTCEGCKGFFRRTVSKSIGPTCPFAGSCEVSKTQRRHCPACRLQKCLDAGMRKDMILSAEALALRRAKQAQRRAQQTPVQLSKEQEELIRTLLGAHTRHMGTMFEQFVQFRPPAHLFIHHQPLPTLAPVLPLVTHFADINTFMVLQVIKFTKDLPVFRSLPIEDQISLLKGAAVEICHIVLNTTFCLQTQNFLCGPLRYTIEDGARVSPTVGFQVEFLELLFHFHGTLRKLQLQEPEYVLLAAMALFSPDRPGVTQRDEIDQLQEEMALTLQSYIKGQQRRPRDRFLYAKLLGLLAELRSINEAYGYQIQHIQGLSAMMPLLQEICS
Sequence of Luciferin 4-monooxygenase (Photinus pyralis) (P08659 whole entry, looked up): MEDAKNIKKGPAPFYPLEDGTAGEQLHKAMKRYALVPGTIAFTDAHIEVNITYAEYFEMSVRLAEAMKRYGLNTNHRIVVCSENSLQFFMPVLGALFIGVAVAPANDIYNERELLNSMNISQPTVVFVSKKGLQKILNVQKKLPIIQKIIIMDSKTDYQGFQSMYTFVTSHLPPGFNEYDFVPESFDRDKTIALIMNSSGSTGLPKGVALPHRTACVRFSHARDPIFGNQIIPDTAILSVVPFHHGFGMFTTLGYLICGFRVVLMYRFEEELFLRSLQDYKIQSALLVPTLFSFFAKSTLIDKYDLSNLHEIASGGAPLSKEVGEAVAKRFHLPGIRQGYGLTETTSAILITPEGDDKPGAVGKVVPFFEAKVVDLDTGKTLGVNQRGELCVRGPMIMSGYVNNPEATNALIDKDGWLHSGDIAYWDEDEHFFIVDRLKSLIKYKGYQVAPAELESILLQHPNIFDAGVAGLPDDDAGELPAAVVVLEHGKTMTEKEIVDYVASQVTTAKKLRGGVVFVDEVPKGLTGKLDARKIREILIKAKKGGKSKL

As for `C=O`, the Potency entry in [1], in test [2], in test [3], in test [4], in test [5] and in [6] was “inactive” each time. Moreover, the Potency entry in [7], in test [8], in [9], in test [10], in test [12] and in [13] was “inactive” each time. Besides, the Potency result in test [15], in [16], in test [17] and in test [18] was “inactive” in each case. In addition, the outcome in test [11] was inactive. Also, the activity change, positive = activation in test [14] was 0.267%.
In the case of `CC1=NN(c2cc(Cl)c(S(=O)(=O)O)cc2Cl)C(=O)C1N=Nc1ccc(S(=O)(=O)O)cc1` (stereo not drawn), the Potency entry in [19], in [8], in [9], in test [12], in [15] and in test [16] was “inactive” each time. For the same compound, the Potency entry in test [17] and in test [18] was “inactive” in each case. In test [11], the compound was classed as inactive.
Consider `CN(C)CC[C@@H](c1ccc(Cl)cc1)c1ccccn1`, for which the Potency entry in test [1], in test [2], in [5], in test [8], in test [9] and in [10] was “inactive” throughout. The Potency entry in test [12], in test [15], in test [16] and in test [17] was “inactive” each time.
Consider `COc1ccc(Nc2ccc(OC)cc2)cc1`, for which the Potency in [19] was 20.4 µM (active); in [4] it was 17.5 µM (active); in test [7], 27.8 µM (active); in [16], 25 µM (active). Also, the Potency entry in [1], in test [3], in test [5], in [12], in test [13] and in [15] was “inactive” throughout. The Potency result in test [17] and in test [18] was “inactive” in each case. The activity change, positive = activation in [14] is 38% (active).
Take `CN1CCN(c2c(F)cc3c(=O)c(C(=O)O)cn(CCF)c3c2F)CC1`: the Potency result in test [19], in test [1], in test [5], in test [9], in test [10] and in [12] was “inactive” each time. The Potency result in test [15], in test [16] and in test [17] was “inactive” each time. In addition, the compound was called inactive in [11].
Consider `CN(C)C(=O)NC1(c2ccccc2)CCN(CCC[C@]2(c3ccc(Cl)c(Cl)c3)CCCN(C(=O)c3ccccc3)C2)CC1`, for which the activity change, negative = inhibition in test [19] was -2.4% [at 23.6 µM]. The viability change, negative = cytotoxic in test [1] was -28.7% [at 19 µM]. In addition, the activity, negative = inhibition in [3] was -20.2% [at 19 µM]. Besides, the activation is -6.21% [at 19 µM] in test [4] and 0.323% [at 15.8 µM] in test [11]. Also, the activity change, negative = cytotoxicity was -18.7% [at 15.8 µM] in test [9] and -0.817% [at 31.6 µM] in test [12]. Also, the activation (H2AX phosphorylation) in test [10] was 5.48% [at 31.6 µM]. The cytotoxicity in [17] was -1.6% [at 15.8 µM]. Also, the activity change, negative = cytotoxic in test [18] is -4.9% [at 15.8 µM].
For `O=C(O)[C@@H](O)[C@H](O)[C@H](O)[C@@H](O)C(=O)O`, the Potency result in [19], in [1], in test [5], in test [6], in test [7] and in test [8] was “inactive” each time. Further, the Potency result in [9], in [10], in [12], in test [13], in [15] and in [16] was “inactive” throughout. The Potency result in [17] and in [18] was “inactive” throughout. Also, in test [11], the outcome was inactive. Besides, the activity change, positive = activation in [14] is 4.4% [at 42.5 µM].
As for `CCCCCCCCCC/C=C/C#N`, the Potency result in test [19], in [1], in test [3], in test [4], in test [5] and in test [6] was “inactive” each time. Besides, the Potency entry in test [7], in test [8], in test [9], in [10], in test [12] and in [13] was “inactive” in each case. Moreover, the Potency result in [16], in [17] and in [18] was “inactive” in each case. Also, the compound was classed as inactive in test [11]. For the same compound, the activity change, positive = activation in [14] is -1.03%.

The values above are taken from PubChem BioAssay (Tox21).
